# Rows were chosen to be rich in hits. Some 3.2% of all compounds tested hit in one or more screens of this group.
# PriA SSB inh – blocks PriA binding to SSB C-terminal tail; AlphaScreen SSBct-PriA binding, biotinylated peptide; inhibition, % at 33 µM; actives 0.6% (n = 430,000); AID 1272365; in the data active = inhibition mostly above about 37%, no sharp cut-off; inactive = mostly below about 20%;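 also: plate controls were negative control peptide for no effect and reference peptide for full effect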
# Mtb UGM inh – blocks M. tuberculosis UGM enzyme; inhibition, % at 10 µM; AID 504406; actives 0.06% (n = 320,000); P9WIQ1; purified UGM, fluorescence polarization probe displacement; in the data active = inhibition above about 10%, passing the limit was not always enough
# GDH-TPI counter – inhibits GDH-TPI coupling enzymes, artifact for Mtb FBA screen; inhibition, % at 4.8 µM; actives 1.2% (n = 360,000); GDH-TPI coupled enzyme counterscreen, NADH absorbance; AID 588335; in the data active = inhibition above about 30%;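 also: 0% = DMSO wells and 100% = wells lacking the enzyme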
# Mtb bLac sens – beta-lactam sensitization of Mtb H37Rv; M. tuberculosis H37Rv growth with meropenem, percent inhibition; inhibition, % at 25 µM; actives 0.27% (n = 330,000); call rule not given here;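 also: growth measured after seven days incubation then overnight dye step; 0% = bacteria only wells and 100% = bacteria with antibiotic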
# Rv3671c inh – inhibits the M. tuberculosis serine protease Rv3671c; P9WHR9; inhibition, % at 5.96 µM; actives 0.048% (n = 320,000); in the data active = inhibition above about 38%;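 also: extracellular domain of Rv3671c used as enzyme; 0% = enzyme with DMSO and 100% = no enzyme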
# Target sequence (P9WHR9 whole entry, looked up, the tested form may be a part): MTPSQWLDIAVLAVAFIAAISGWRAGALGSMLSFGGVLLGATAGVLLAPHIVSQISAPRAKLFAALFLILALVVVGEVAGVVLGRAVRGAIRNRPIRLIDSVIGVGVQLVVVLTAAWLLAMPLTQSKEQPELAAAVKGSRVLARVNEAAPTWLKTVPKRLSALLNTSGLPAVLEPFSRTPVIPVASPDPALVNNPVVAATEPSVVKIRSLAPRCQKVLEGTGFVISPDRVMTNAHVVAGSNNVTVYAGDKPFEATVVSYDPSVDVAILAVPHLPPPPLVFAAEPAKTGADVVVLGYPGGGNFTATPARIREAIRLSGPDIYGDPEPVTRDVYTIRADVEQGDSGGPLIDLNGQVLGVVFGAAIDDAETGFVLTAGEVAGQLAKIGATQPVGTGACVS
# FBA Mtb inh – Mtb fructose-bisphosphate aldolase inhibition; purified M. tuberculosis FBA, fluorescence read-out; P9WQA3; inhibition, % at 1 µM; actives 2.3% (n = 360,000); AID 588726; in the data active = inhibition above about 27%;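 also: 0% = vehicle and 100% = reference inhibitor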
# * hit, by the source's call; · = not tested or not shown; + = active, no number.
SMILES,PriA SSB inh,Mtb UGM inh,GDH-TPI counter,Mtb bLac sens,Rv3671c inh,FBA Mtb inh
CN(C)c1ccc(/C=N/Nc2cccc(C(=O)O)c2)cc1,·,1,37*,5,-2,1
Cc1ccnc(NC(=O)CCC(=O)N(CC(=O)NCCc2ccccc2)c2ccc(F)cc2)c1,1,2,-1,0,2,-3
Clc1ccccc1/C=C/C=NNc1nc(N2CCOCC2)nc(N2CCOCC2)n1,10,·,·,·,·,·
N#C/C(=C\c1ccc(OC(=O)c2ccccc2)cc1)C(=O)Nc1cccc2ncccc12,12,·,·,·,·,·
N=C(N)Sc1cn(Cc2cccc(F)c2)c2ccccc12,45*,·,·,·,·,·
Cc1cc(C)c(S(=O)(=O)ON2C(=O)c3ccccc3C2=O)cc1C,-12,3,8,-3,-3,37*
CC(=O)c1cccc(Oc2cc(NN3CCCCC3)c([N+](=O)[O-])cc2[N+](=O)[O-])c1,45*,3,13,-4,-8,-2
NC(=NS(=O)(=O)c1cc(C(F)(F)F)cc(C(F)(F)F)c1)c1ccccc1,-2,·,·,·,·,·
COCCN1CCn2c(nc3cc(NC(=O)c4ccc(OC)cc4)ccc32)C1,-6,-2,3,2,-11,11
COc1cccc(NC(=O)C2CC(=O)NC(=N)S2)c1 (centres undefined),-18,·,·,·,·,·
CC(=O)N1CCN(Cc2c(C(=O)O)[nH]c(=O)[nH]c2=O)CC1,-7,·,·,·,·,·
COc1ccc2sc(-c3ccc(N(C)C)cc3)c(C#CCCO)c2c1,16,0,19,96,-3,+
C/C(=N\N=C(/N)SC1CC(=O)N(c2ccccc2)C1=O)c1cccs1 (centres undefined),·,5,41*,11,-6,1
N#C/C(=C\c1cccs1)c1nc2ccccc2[nH]1,1,0,29,-4,-13,-3
Cc1c(CC(=O)O)c(=O)oc2c(C)c(OCc3ccccc3)ccc12,-4,-1,10,6,·,14
CC1(C)Cc2c(C#N)c(N3CCCC3)nc(-c3ccco3)c2CO1,·,-1,8,-1,9,6
O=C(O)C/C(=C\c1ccc(N2CCOCC2)c([N+](=O)[O-])c1)c1nc2ccccc2s1,-8,1,33*,-4,1,0
N#Cc1c2c(c(NCc3ccccc3)n3c1nc1ccccc13)CCCC2,-8,·,·,·,·,·
Cc1ccc2cc3cc(C(=O)N4CCCCC4C)oc3nc2c1 (centres undefined),-40,1,22,44,-2,4
O=C(Cc1ccsc1)NCC1CCN(C(=O)c2ccoc2)CC1,-4,·,·,·,·,·
CCCCn1c(NS(=O)(=O)c2ccc(F)cc2)c(S(=O)(=O)c2ccc(C)cc2)c2nc3ccccc3nc21,56*,·,·,·,·,·
CCn1c(SCC(=O)c2ccc(NS(=O)(=O)c3ccccc3)cc2)nnc1-c1cccs1,-8,-2,34*,2,-7,8
O=C(COc1ccc(Cl)cc1Cl)N/N=C\c1ccc([N+](=O)[O-])cc1,20,·,·,·,·,·
COC(=O)CSc1nc2nc(C)c(Br)cc2[nH]1,-8,1,1,-10,-10,1
Cc1ccc(S(=O)(=O)NC(=O)c2ccc(-c3ccc(C)c4ccccc34)o2)cc1,-36,-1,29,-8,-16,130*
SMILES,PriA SSB inh,Mtb UGM inh,GDH-TPI counter,Mtb bLac sens,Rv3671c inh,FBA Mtb inh
Nc1nc(NCCCN2CCOCC2)nc(NCc2ccccc2)c1[N+](=O)[O-],1,0,50*,11,-4,-2
O=C(N/N=C/c1cccc2nccnc12)c1ccncc1,+,1,24,99,3,1
CCCCCn1c(NS(=O)(=O)c2ccc(F)cc2)c(S(=O)(=O)c2ccc(C)cc2)c2nc3ccccc3nc21,47,·,·,·,·,·
COc1ccc(Cl)c2sc(NC(=O)NC(C)C)nc12,-8,·,·,·,·,·
O=C1Nc2ccccc2Oc2ccccc21,·,·,-1,·,·,-1
Cn1c(=O)c2cc(NC(=O)CC(C)(C)C)ccc2n1-c1ccccc1F,·,·,6,·,·,174*
CCc1cc2c(=O)c(-c3nc4ccccc4n3C)c(C)oc2c(CN2CCOCC2)c1O,-17,-3,22,-6,0,7
Cc1cccc(NC(=O)c2cnc3sccn3c2=O)n1,-16,3,33*,0,-2,9
O=C(O)c1nc[nH]c1C(=O)O,85*,·,·,·,·,·

# Screening data as filed in PubChem BioAssay.
